# Data reported in ChEMBL document CHEMBL3988442, “University of Dundee, Small-Polar-MMV Screening Library” (2021).
# For some assays here: Entries with a potency or affinity are not part of this list.
# Tests used:
# [1] = molecular target: T1, Methionyl-tRNA synthetase, putative (Leishmania donovani (strain BPK282A1)) (UniProt E9BF75); experiment: Leishmania donovani Methionine tRNA synthetase (LdMetRS):v7. Dose response assay; format: functional; parameters: conc 80 nM, time 150 minutes
# T1 sequence (whole entry): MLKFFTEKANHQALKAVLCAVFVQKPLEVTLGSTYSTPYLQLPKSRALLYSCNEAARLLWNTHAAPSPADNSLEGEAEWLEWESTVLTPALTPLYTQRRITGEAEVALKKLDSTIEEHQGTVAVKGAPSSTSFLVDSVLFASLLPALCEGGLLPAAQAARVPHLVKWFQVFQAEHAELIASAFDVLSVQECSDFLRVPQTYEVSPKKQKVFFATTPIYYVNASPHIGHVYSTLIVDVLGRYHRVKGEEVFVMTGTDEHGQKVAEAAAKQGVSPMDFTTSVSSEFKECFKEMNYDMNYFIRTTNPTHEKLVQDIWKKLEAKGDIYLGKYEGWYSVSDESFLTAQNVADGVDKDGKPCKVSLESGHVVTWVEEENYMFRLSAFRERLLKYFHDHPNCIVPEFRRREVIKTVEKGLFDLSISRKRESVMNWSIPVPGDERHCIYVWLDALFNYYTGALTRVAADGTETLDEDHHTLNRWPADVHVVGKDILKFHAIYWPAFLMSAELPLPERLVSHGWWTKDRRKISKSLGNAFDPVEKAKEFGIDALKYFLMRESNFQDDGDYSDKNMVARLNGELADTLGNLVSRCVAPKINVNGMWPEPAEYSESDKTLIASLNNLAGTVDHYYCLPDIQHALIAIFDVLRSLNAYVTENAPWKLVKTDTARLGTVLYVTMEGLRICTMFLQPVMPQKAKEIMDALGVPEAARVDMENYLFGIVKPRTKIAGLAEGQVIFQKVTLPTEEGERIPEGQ
# [2] = molecular target: Protein translocase subunit SecA (Escherichia coli (strain K12)) (UniProt P10408); experiment: Assay to Identify E. coli SecA ATPase Inhibitors; format: functional; parameters: scale not given: direction of the effect not stated beside the values; settings: 30 µM
# [3] = molecular target: T2, Ubiquitin-activating enzyme e1, putative (Leishmania donovani (strain BPK282A1)) (UniProt E9BSI1); experiment: Leishmania donovani Ubiquitin Activating Enzyme (LdE1); format: functional; parameters: scale not given: direction of the effect not stated beside the values; settings: 30 µM
# T2 sequence (whole entry): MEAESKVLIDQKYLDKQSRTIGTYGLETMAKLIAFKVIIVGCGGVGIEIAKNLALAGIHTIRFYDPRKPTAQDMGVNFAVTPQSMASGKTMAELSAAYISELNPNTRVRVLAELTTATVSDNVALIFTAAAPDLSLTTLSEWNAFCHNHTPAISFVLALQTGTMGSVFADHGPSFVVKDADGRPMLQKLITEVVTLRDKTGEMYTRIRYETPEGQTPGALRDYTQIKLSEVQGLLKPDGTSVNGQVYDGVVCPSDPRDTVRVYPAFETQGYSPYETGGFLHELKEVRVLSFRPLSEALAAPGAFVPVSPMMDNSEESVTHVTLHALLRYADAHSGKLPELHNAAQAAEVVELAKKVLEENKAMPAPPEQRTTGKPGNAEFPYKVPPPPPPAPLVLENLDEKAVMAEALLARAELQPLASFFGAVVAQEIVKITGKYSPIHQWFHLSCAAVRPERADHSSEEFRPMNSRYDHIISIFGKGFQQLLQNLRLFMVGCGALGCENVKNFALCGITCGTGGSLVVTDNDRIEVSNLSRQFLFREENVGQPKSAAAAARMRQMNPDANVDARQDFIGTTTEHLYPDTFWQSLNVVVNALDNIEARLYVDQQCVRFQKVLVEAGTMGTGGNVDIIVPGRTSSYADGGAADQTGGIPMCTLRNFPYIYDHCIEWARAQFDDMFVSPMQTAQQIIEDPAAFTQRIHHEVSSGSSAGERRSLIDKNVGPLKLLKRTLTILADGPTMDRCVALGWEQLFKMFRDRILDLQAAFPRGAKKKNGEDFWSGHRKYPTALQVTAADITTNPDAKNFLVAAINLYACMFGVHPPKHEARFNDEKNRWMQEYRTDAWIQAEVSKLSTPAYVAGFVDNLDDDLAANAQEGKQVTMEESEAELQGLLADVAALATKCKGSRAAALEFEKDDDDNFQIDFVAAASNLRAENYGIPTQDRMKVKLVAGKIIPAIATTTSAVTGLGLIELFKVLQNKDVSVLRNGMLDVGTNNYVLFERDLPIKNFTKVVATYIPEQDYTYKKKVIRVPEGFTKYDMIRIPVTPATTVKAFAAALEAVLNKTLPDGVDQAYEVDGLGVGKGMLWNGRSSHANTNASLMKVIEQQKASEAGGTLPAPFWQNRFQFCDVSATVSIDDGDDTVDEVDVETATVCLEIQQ
# [4] = molecular target: AMP-activated protein kinase, AMPK (Homo sapiens) (UniProt P54646+O43741+P54619+Q9UGJ0+Q9Y478+Q13131+Q9UGI9); experiment: AMP-dependent Kinase enzyme assay. An in vitro enzyme assay that detects ADP turnover that is directly proportional to AMPK activity. This uses naive AMPK that is activated during the assay with MK-8722; format: functional; parameters: scale not given: direction of the effect not stated beside the values; settings: 30 µM
# [5] = molecular target: Sialic acid-binding Ig-like lectin 9 (Homo sapiens) (UniProt Q9Y336); experiment: Hs-Siglec9 ALPHAscreen SOP 20170721; parameters: scale not given: direction of the effect not stated beside the values; settings: 10 µM
# Trypanosoma cruzi = experiment: Trypanosoma cruzi phosphomannomutase and mannose-1-phosphate guanylyltransferase assay; format: functional; parameters: scale not given: direction of the effect not stated beside the values; settings: 10 µM
# [6] = molecular target: T3, Arginase-2, mitochondrial (Homo sapiens) (UniProt P78540); experiment: in vitro enzyme assay to detect the production of urea directly proportional to the activity of Arginase II; format: functional; parameters: scale not given: in the data most compounds retested in dose-response had high values; settings: 33.3 µM
# T3 sequence (whole entry): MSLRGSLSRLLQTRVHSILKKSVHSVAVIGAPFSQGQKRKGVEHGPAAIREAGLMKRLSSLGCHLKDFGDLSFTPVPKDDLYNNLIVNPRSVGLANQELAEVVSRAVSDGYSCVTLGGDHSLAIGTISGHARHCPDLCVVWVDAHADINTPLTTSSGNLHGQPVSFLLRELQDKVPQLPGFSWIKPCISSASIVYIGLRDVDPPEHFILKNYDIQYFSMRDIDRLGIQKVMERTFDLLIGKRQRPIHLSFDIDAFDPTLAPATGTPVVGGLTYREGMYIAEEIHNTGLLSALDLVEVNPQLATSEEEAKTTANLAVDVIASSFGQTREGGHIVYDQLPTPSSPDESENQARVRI
# [7] = molecular target: T4, Proteasome subunit beta (Trypanosoma cruzi) (UniProt O96673); experiment: Trypanosoma cruzi proteasome chymotrypsin-like activity (TcProtChymo) assay.; format: functional; parameters: scale not given: in the data most compounds retested in dose-response had high values; settings: 9.37 µM
# T4 sequence (whole entry): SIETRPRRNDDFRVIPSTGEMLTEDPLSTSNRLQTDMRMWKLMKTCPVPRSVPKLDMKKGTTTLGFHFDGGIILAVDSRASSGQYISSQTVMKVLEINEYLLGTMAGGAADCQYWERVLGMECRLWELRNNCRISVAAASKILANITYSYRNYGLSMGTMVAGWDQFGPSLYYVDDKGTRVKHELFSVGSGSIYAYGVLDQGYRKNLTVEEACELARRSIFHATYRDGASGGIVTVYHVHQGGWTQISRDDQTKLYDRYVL
# Homo sapiens = organism: Homo sapiens; experiment: To identify inhibition of the IFN signalling (Jak-Stat) pathway via expression of an eGFP reporter gene under the control of an IFN-stimulated response element (ISRE) containing MxA promoter.; format: functional; parameters: scale not given: direction of the effect not stated beside the values; settings: 30 µM
# [8] = molecular target: T5, Tyrosyl-tRNA synthetase, putative (Trypanosoma cruzi (strain CL Brener)) (UniProt Q4DSP6); experiment: Trypanosoma cruzi tyrosyl tRNA synthetase (TcYRS) _High Tyrosine SOP; format: functional; parameters: scale not given: in the data most compounds retested in dose-response had high values; settings: 30 µM
# T5 sequence (whole entry): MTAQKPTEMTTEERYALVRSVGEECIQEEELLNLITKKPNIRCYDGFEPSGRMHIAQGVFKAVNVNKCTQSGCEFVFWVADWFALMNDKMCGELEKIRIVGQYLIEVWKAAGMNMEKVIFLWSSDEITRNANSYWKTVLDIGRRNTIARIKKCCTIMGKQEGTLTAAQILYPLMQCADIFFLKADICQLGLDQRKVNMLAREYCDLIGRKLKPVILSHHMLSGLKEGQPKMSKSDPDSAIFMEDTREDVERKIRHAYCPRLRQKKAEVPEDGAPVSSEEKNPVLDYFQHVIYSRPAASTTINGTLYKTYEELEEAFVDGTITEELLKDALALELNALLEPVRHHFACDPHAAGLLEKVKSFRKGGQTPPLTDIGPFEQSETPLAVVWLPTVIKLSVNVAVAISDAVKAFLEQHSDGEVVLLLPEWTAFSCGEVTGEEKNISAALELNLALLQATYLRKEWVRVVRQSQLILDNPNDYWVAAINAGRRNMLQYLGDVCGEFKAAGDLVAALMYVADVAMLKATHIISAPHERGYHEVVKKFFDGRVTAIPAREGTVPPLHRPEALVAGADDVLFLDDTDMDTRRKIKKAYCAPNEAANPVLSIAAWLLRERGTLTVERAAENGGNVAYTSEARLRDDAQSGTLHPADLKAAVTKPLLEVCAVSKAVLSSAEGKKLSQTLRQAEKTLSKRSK
# [9] = molecular target: T5, Tyrosyl-tRNA synthetase, putative (Trypanosoma cruzi (strain CL Brener)); experiment: Trypanosoma cruzi tyrosyl tRNA synthetase (TcYRS) SOP; format: functional; parameters: scale not given: direction of the effect not stated beside the values; settings: 30 µM
# [10] = molecular target: Chromo domain-containing protein 1 (Saccharomyces cerevisiae (strain ATCC 204508 / S288c) (Baker's yeast)) (UniProt P32657); experiment: ScCHD-1 Enzyme Inhibition Assay; format: functional; parameters: scale not given: in the data most compounds retested in dose-response had high values; settings: 30 µM
# Sequence of Chromo domain-containing protein 1 (Saccharomyces cerevisiae (strain ATCC 204508 / S288c) (Baker's yeast)) (P32657 whole entry, the tested form may be a part): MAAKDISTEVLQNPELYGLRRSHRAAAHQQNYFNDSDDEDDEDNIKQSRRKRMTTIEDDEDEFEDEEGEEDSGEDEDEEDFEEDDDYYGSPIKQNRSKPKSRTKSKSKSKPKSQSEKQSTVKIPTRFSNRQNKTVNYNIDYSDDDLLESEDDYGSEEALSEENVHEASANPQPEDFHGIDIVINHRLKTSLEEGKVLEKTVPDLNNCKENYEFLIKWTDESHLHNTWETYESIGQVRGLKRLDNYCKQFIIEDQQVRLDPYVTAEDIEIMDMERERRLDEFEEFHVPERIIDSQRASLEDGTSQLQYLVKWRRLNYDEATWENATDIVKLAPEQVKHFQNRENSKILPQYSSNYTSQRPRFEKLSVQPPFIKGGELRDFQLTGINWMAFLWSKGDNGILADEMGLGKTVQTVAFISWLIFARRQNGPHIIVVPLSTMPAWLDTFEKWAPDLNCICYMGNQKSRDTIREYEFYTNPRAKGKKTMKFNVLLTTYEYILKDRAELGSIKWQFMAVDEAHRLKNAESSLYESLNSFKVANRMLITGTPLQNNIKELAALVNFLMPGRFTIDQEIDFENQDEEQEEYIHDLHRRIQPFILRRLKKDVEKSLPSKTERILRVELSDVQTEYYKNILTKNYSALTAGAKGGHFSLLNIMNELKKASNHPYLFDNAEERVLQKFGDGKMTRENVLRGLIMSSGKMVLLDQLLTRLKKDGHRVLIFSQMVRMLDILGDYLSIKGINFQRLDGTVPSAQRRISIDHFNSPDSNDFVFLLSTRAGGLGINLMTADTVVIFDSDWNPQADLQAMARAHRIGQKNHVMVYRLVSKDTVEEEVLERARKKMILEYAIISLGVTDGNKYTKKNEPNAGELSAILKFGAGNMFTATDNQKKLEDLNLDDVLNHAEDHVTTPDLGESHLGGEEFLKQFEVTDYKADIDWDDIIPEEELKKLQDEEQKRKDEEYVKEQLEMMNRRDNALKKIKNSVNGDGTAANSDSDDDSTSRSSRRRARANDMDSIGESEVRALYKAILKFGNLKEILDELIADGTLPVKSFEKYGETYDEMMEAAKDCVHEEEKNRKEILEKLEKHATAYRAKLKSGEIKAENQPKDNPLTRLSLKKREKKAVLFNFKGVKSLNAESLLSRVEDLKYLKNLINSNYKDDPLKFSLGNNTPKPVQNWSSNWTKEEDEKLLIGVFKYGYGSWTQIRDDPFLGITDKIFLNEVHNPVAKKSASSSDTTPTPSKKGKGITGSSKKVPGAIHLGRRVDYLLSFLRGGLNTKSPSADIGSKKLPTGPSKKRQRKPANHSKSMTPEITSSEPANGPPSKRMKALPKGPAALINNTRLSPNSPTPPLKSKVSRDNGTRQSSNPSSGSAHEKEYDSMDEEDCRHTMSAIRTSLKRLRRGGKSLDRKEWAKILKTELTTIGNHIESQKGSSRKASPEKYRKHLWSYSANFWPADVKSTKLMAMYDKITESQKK
# Sequence of Sialic acid-binding Ig-like lectin 9 (Homo sapiens) (Q9Y336 whole entry): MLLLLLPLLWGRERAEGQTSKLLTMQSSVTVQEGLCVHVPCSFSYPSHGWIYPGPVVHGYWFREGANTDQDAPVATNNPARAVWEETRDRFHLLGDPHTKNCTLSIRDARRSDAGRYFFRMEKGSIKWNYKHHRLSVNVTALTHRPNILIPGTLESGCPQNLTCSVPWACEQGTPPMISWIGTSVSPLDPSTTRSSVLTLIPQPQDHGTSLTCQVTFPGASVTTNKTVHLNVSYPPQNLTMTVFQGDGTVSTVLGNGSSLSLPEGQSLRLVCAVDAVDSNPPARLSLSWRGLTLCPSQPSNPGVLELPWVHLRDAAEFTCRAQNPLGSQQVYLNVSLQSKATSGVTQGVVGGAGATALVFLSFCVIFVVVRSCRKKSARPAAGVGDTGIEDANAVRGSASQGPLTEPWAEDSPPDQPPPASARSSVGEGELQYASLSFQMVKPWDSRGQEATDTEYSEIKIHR
# Sequence of Protein translocase subunit SecA (Escherichia coli (strain K12)) (P10408 whole entry): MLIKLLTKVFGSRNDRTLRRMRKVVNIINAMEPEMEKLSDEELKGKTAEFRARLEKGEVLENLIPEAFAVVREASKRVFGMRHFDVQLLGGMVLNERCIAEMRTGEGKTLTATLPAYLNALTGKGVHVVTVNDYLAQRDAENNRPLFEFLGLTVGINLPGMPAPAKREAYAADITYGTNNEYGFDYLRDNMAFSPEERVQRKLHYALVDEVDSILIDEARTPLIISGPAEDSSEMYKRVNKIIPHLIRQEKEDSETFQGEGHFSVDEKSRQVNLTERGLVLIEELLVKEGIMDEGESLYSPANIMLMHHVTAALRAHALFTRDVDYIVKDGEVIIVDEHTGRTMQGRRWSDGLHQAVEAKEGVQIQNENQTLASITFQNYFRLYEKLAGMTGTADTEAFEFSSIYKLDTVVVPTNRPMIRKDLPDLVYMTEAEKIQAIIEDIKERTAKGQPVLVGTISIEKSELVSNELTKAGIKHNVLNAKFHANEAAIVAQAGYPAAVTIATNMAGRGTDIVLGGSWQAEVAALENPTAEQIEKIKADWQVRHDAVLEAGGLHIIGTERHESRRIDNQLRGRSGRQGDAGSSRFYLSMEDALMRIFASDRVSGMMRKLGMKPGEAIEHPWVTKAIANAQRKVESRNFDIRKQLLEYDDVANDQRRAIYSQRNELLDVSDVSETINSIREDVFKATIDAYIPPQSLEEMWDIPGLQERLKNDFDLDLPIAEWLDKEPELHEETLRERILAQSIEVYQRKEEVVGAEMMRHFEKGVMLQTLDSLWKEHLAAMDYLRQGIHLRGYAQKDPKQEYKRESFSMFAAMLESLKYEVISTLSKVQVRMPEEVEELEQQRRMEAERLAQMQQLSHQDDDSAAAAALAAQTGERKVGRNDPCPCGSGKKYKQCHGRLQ
smiles,measurement,setting,value
O=C(c1ccc(F)c(Cl)c1)N1C[C@@H]2CC[C@H](C1)N(Cc1ccccc1)C2,PXC50,[1]; MAX_EFFECT 29.03225806,< 4
same,PXC50,[1]; MAX_EFFECT 41.91419142,< 4
same,PXC50,[1]; MAX_EFFECT 44.92753623,< 4
same,Percent Effect,[2],-1.36%
same,Percent Effect,[3],-13.7%
same,Percent Effect,[4],5.89%
same,Percent Effect,[5],19.2%
same,Percent Effect,Trypanosoma cruzi,-6.15%
same,Percent Effect,[6],1.6%
same,Percent Effect,[7],11.2%
same,Percent Effect,Homo sapiens,-10.1%
same,Percent Effect,[8],11.5%
same,Percent Effect,[9],25.9%
same,Percent Effect,[10],0.975%
CC(C)c1nc(CNC2CCCN(c3cccnn3)C2)no1 (configuration not stated),PXC50,"[1]; BOTTOM -4.804668592, HILLSLOPE 1.43236327, MAX_EFFECT 76.8115942, TOP 100.0",4.38
same,PXC50,"[1]; BOTTOM -10.26857321, HILLSLOPE 1.286287287, MAX_EFFECT 68.70748299, TOP 100.0",4.3
same,PXC50,[1]; MAX_EFFECT 0.790513834,< 4
same,PXC50,[1]; MAX_EFFECT 4.444444444,< 4
same,PXC50,[1]; MAX_EFFECT 61.12084063,< 4
Cc1ccccc1C1(CNc2nnc(C)c(C)c2C#N)CCOCC1,PXC50,[1]; MAX_EFFECT 12.82660333,< 4
same,PXC50,[1]; MAX_EFFECT 19.54225352,< 4
same,Percent Effect,[2],-3.65%
same,Percent Effect,[3],0%
same,Percent Effect,[4],-11.2%
same,Percent Effect,[5],2.86%
same,Percent Effect,Trypanosoma cruzi,-0.193%
same,Percent Effect,[6],-0.952%
same,Percent Effect,[7],9.31%
same,Percent Effect,Homo sapiens,19.4%
same,Percent Effect,[8],2.65%
same,Percent Effect,[9],0%
same,Percent Effect,[10],-3.83%
